23 molecules from PubChem BioAssay (NCATS) can be followed below.

Records with an inconclusive call do not appear. Entries that show only a call come without a potency. Active and inactive are the calls of the source. The call rests on the fitted dose curve; in most records, active means well fitted cell-killing curve with a large enough effect; inconclusive means small, poorly fitted or top-dose-only effect; inactive means flat fitted curve, though single readings scatter.

A short description of this assay: Cellular viability qHTS for adrenocortical cancer (ACC) cell line NCI-H295R (AID 1963990). Further: nearly all actives have a fitted effect of over 60% in size. To be noted: CellTiter-Glo ATP luminescence, 48 h; series mostly up to 46.1 µM. In a few lines:
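CellTiter-Glo ATP luminescence, read 48 h after compound addition, measured viability of NCI-H295R adrenocortical cells grown serum-free with ITS. Final concentrations spanned up to 46 uM. Data normalized to DMSO and doxorubicin, fitted for IC50 and maximal response.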
For orientation: qHTS replaces the single test concentration by a dilution series.
As for `COc1ccc(-c2oc3c(CC=C(C)C)c(OC4O[C@H](CO)[C@@H](O)[C@H](O)[C@H]4O)cc(O)c3c(=O)c2OC2O[C@@H](C)[C@H](O)[C@@H](O)[C@H]2O)cc1` (stereo partly drawn), the Potency entry is “inactive”.

In the case of `CN1CCC(N(Cc2cccs2)c2ccccc2)CC1`, the Potency entry was “inactive”.

Regarding `O=C(CS)Nc1ccccc1`, the Potency entry is “inactive”.

On to `O=C1[C@@H]2[C@H]3CC[C@H](C3)[C@@H]2C(=O)N1CCCCN1CCN(c2ncccn2)CC1`, for which the Potency result was “inactive”.

Take `c1ccc(-c2nc[nH]c2-c2ccccc2)cc1`: the Potency entry is “inactive”.

In the case of `CC(=O)OC(C)OC(=O)C(C)c1ccc(-c2ccccc2)c(F)c1` (stereo not drawn), the Potency result was “inactive”.

In the case of `C=CCOc1cc(Cl)ccc1C(=O)NCCN(CC)CC`, the Potency result is “inactive”.

For the molecule `COCCCc1sc(-c2ccccc2)nc1C(=O)Nc1ccccc1-c1nc2cc(CN3CCCC3)cnc2s1`, the Potency entry was “inactive”.

In the case of `OC[C@H]1O[C@@H](Oc2cc(O)cc(/C=C/c3ccc(O)cc3)c2)[C@H](O)[C@@H](O)[C@@H]1O`, the Potency entry is “inactive”.

`CN(Cc1ccccc1)C(=O)c1ccc(S(=O)(=O)Nc2ccccc2)cc1`: the Potency result was “inactive”.

With `CCN1C(=O)c2ccccc2C1Nc1ccc(OCCN2CCCCC2)cc1` (stereo not drawn), the Potency entry is “inactive”.

Turning to `CN(C)N(C)C(=O)[C@@]1(Cc2ccccc2)CCCN(C(=O)[C@@H](Cc2c[nH]c3ccccc23)NC(=O)C(C)(C)N)C1`, the Potency entry is “inactive”.

Take `CO[C@@]1(NC(=O)CSCC#N)C(=O)N2C(C(=O)O)=C(CSc3nnnn3C)CS[C@@H]21`: the Potency result was “inactive”.

Regarding `CCN(CC)CCNC(=O)c1cc(Br)c(N)cc1OC`, the Potency entry is “inactive”.

Turning to `CCCCCCCCCCCCCCNCCO`, the Potency was 23.1 µM (active).

For the molecule `O=C(O)P(=O)(O)O`, the Potency result is “inactive”.

For `CC[N+]1(CC)CCC(=C(c2ccccc2)c2ccccc2)C1C` (stereo not drawn), the Potency entry was “inactive”.

Turning to `C[C@@H](O)[C@H](N)C(=O)O`, the Potency result was “inactive”.

For `CC[C@]12CCCN3CCc4c(n(c5ccccc45)C(=O)C1)[C@@H]32`, the Potency is 5.8 µM (active).

Consider `CN1CCC[C@@H]1CCO[C@](C)(c1ccccc1)c1ccc(Cl)cc1`, for which the Potency is 20.6 µM (active).

For the molecule `NCc1ccccc1Sc1ccccc1CO`, the Potency entry is “inactive”.

For `COCCNCc1ccc(-c2cc3nccc(Oc4ccc(NC(=O)C5(C(=O)Nc6ccc(F)cc6)CC5)cc4F)c3s2)nc1`, the Potency was 3.16 µM (active).

Take `COc1cc2c3c(n(CCCNCCO)c(=O)c2cc1OC)-c1cc2c(cc1C3=O)OCO2`: the Potency is 2.82 µM (active).
